# What was measured:
# Experiment in all cases: DAPPL (digital affinity profiling via proximity ligation, sequencing); 10 mM Tris-HCl pH 7.5, 50 mM NaCl, 1 mM DTT, 4% glycerol, room temperature, 30 min; GST-TFs on glutathione beads, 16-mer random dsDNA library, 0.1% formaldehyde crosslink after washing; high values mean tight binding
# FLI1 = biological target: T1, FLI1 (Homo sapiens, UniProt Q01543 1-452); settings: protein: recombinant; tags: N-terminal GST; dsDNA, one strand shown
# T1 sequence: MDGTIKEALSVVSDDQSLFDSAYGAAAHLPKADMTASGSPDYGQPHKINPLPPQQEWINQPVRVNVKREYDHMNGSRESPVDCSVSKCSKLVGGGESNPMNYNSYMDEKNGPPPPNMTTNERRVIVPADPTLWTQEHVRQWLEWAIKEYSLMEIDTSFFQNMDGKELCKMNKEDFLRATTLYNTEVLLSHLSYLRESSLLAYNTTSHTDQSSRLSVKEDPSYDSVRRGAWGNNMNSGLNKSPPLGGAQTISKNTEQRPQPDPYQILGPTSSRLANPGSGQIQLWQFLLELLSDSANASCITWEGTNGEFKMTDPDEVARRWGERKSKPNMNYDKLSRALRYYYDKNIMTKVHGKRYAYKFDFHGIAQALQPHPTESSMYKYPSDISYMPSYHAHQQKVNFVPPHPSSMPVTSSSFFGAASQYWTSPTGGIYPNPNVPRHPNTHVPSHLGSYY
# In short: (§1)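 Human transcription factors were made in yeast as GST fusions, captured on glutathione beads and barcoded with DNA. With a tag-only sample included, the pool was incubated with 200 nmole of a random double-stranded 16-mer DNA library in Tris/NaCl/DTT/glycerol buffer at room temperature for 30 min, then crosslinked with 0.1% formaldehyde after washing, ligated by proximity, amplified and sequenced. For binding signal, each hexamer's read frequency for a factor is divided by its frequency for the tag-only sample.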
# ELK1 = biological target: T2, ELK1 (Homo sapiens, UniProt P19419 1-428); settings: protein: recombinant; tags: N-terminal GST; dsDNA, one strand shown
# T2 sequence: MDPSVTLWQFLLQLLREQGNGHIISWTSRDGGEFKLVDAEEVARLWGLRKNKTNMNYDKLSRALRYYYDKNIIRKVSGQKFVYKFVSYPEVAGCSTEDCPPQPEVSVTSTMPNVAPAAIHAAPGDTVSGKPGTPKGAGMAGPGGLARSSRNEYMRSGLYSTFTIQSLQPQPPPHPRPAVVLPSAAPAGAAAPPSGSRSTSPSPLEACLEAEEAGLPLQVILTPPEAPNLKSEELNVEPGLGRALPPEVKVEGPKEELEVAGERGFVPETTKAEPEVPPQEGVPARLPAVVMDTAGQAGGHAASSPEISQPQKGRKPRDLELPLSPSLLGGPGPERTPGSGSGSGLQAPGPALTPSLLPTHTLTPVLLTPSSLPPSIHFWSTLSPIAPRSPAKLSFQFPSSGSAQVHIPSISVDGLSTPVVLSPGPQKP
# In short: as §1
# GABPA = biological target: T3, GABPA (Homo sapiens, UniProt Q06546 1-454); settings: protein: recombinant; tags: N-terminal GST; dsDNA, one strand shown
# T3 sequence: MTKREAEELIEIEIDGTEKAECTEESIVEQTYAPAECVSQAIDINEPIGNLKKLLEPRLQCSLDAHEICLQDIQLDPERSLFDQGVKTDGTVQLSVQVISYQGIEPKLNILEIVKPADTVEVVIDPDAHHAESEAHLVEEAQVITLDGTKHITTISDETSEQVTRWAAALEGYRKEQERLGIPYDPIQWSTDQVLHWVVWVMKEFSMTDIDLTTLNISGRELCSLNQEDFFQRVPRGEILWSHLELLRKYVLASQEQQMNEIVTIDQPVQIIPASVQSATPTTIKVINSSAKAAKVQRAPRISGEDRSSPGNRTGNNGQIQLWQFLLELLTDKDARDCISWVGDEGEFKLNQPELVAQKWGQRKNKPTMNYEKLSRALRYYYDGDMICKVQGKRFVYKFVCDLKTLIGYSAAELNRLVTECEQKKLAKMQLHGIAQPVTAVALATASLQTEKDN
# In short: as §1
# ERG = biological target: T4, ERG (Homo sapiens, UniProt P11308 1-479); settings: protein: recombinant; tags: N-terminal GST; dsDNA, one strand shown
# T4 sequence: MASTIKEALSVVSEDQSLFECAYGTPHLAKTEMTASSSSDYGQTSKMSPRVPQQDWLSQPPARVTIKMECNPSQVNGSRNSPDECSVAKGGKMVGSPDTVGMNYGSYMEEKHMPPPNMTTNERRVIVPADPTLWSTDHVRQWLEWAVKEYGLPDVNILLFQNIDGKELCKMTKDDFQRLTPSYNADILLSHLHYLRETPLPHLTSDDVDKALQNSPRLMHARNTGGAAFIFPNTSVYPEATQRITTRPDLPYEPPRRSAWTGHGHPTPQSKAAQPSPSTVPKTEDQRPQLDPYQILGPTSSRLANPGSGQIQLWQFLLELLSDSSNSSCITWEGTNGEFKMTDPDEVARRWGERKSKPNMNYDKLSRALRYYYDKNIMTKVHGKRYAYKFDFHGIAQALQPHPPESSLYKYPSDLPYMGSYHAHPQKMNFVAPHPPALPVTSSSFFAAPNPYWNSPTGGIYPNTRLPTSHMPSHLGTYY
# In short: as §1
# ELF1 = ELF1 (Homo sapiens, UniProt P32519 1-619); settings: protein: recombinant; tags: N-terminal GST; dsDNA, one strand shown
# Sequence of ELF1 (P32519 whole entry): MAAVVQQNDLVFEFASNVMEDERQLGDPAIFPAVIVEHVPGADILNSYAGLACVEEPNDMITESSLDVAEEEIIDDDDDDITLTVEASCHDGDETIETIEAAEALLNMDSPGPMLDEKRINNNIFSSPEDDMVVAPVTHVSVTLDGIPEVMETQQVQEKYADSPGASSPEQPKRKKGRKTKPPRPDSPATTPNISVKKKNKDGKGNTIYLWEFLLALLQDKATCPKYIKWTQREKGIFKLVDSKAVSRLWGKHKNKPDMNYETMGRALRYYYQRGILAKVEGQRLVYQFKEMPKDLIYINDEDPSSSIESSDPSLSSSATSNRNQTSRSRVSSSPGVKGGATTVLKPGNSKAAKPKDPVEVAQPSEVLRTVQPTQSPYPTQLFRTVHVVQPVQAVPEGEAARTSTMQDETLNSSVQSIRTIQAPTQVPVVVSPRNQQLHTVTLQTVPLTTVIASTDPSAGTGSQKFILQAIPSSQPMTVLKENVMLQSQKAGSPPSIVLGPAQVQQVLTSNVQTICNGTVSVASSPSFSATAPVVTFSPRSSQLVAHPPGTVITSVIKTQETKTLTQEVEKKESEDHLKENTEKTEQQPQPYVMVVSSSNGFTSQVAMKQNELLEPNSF
# In short: as §1
# EHF = biological target: T5, EHF (Homo sapiens, UniProt Q9NZC4 1-300); settings: protein: recombinant; tags: N-terminal GST; dsDNA, one strand shown
# T5 sequence: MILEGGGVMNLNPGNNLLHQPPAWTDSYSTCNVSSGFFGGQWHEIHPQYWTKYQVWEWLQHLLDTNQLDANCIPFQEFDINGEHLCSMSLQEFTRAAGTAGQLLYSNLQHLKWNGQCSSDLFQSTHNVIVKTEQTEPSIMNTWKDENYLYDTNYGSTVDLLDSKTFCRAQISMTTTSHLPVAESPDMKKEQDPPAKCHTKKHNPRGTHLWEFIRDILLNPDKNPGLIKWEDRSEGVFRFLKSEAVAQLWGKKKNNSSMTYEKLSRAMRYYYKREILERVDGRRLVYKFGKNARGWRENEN
# In short: as §1
# SPIB = SPIB (Homo sapiens, UniProt Q01892 1-262); settings: protein: recombinant; tags: N-terminal GST; dsDNA, one strand shown
# Sequence of SPIB (Q01892 whole entry): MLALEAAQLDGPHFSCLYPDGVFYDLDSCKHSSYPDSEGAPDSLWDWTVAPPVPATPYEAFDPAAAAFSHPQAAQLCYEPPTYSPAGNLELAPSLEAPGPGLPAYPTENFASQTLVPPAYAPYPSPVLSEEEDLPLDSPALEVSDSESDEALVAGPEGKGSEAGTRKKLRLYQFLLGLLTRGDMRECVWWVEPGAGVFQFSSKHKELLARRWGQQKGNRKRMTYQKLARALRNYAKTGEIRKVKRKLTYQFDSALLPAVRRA
# In short: as §1
# ELK3 = biological target: T6, ELK3 (Homo sapiens, UniProt P41970 1-407); settings: protein: recombinant; tags: N-terminal GST; dsDNA, one strand shown
# T6 sequence: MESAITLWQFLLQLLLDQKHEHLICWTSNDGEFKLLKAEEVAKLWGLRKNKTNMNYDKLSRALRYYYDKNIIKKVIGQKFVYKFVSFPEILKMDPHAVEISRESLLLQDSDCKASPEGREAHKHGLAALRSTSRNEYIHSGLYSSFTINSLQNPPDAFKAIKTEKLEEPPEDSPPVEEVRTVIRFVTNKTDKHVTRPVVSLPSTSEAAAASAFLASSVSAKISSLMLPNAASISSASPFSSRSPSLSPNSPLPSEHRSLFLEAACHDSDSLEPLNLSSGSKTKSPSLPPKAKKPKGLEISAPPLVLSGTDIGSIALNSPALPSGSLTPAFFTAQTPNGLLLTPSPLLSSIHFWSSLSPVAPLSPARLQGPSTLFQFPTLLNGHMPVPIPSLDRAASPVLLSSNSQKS
# In short: as §1
# FEV = biological target: T7, FEV (Homo sapiens, UniProt Q99581 1-238); settings: protein: recombinant; tags: N-terminal GST; dsDNA, one strand shown
# T7 sequence: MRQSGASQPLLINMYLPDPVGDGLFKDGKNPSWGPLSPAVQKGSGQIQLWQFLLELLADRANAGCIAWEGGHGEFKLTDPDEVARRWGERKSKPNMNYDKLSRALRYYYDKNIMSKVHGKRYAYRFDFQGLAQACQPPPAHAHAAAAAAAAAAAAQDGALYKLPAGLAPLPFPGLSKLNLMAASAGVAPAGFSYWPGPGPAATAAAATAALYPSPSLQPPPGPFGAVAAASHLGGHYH
# In short: as §1
# ETV5 = ETV5 (Homo sapiens, UniProt P41161 1-510); settings: protein: recombinant; tags: N-terminal GST; dsDNA, one strand shown
# Sequence of ETV5 (P41161 whole entry): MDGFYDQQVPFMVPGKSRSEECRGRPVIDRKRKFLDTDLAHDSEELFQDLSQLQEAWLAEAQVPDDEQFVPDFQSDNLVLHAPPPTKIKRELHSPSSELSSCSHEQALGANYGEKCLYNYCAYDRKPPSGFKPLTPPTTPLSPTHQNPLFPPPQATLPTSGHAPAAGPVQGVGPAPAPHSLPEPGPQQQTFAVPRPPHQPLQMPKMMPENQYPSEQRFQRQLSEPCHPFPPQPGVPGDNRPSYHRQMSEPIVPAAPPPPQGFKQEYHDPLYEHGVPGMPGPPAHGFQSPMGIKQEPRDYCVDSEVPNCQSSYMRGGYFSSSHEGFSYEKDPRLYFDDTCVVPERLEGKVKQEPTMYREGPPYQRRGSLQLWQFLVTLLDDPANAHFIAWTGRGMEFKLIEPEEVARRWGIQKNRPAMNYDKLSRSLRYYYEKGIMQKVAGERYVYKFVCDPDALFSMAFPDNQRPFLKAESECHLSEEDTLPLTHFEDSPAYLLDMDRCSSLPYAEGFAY
# In short: as §1
# HSF1 = HSF1 (Homo sapiens, UniProt Q00613 1-529); settings: protein: recombinant; tags: N-terminal GST; chain copies: 3; dsDNA, one strand shown
# Sequence of HSF1 (Q00613 whole entry): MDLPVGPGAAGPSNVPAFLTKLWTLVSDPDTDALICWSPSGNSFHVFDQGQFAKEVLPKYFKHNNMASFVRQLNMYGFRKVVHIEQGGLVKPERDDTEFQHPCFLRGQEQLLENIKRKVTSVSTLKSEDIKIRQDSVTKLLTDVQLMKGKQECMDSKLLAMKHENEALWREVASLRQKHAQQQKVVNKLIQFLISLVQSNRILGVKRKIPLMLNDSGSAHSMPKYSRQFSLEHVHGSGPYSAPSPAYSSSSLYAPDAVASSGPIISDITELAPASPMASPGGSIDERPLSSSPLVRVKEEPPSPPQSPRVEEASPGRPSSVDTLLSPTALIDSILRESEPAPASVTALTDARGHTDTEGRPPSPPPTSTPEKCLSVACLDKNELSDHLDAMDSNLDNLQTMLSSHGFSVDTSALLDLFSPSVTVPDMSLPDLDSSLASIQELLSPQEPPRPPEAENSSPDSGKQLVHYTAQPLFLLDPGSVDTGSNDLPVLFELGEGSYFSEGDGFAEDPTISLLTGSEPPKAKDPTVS
# In short: as §1
# SPIC = biological target: T8, SPIC (Homo sapiens, UniProt Q8N5J4 1-248); settings: protein: recombinant; tags: N-terminal GST; dsDNA, one strand shown
# T8 sequence: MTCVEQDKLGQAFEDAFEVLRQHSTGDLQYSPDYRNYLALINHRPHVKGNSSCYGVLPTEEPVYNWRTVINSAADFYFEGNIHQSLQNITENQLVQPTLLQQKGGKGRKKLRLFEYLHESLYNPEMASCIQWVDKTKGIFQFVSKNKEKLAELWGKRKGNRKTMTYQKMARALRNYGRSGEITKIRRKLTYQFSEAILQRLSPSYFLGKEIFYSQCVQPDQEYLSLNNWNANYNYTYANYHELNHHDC
# In short: as §1
# ELF4 = ELF4 (Homo sapiens, UniProt Q99607 1-663); settings: protein: recombinant; tags: N-terminal GST; dsDNA, one strand shown
# Sequence of ELF4 (Q99607 whole entry): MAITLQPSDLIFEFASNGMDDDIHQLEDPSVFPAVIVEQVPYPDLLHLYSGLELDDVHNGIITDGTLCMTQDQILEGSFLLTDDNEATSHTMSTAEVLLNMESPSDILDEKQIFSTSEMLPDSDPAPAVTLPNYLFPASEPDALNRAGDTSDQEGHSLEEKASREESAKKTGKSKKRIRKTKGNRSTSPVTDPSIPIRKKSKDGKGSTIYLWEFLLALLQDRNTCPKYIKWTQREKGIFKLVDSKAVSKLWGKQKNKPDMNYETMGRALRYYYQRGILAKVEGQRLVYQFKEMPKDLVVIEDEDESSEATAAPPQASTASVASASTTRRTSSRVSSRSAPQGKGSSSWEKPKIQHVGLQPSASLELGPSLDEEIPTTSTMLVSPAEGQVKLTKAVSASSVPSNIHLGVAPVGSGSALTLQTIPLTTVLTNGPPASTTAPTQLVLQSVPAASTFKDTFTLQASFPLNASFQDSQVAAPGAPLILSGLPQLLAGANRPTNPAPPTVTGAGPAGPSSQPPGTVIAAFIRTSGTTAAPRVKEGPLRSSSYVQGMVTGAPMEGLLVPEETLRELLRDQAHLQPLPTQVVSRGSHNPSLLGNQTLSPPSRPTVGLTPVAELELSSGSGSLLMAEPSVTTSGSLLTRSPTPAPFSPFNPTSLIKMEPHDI
# In short: as §1
# ELK4 = biological target: T9, ELK4 (Homo sapiens, UniProt P28324-2 1-405); settings: protein: recombinant; tags: N-terminal GST; dsDNA, one strand shown
# T9 sequence: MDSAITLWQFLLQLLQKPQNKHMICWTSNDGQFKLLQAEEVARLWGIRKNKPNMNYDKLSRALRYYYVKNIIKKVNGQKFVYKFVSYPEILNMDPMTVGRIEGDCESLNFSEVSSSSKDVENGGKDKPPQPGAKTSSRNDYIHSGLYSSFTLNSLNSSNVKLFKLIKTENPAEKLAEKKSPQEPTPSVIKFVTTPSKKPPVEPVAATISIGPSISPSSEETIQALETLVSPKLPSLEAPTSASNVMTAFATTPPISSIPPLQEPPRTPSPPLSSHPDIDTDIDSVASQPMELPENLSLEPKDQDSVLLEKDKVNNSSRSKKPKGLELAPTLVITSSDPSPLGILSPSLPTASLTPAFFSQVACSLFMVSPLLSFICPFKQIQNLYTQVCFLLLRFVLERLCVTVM
# In short: as §1
# ETV2 = biological target: T10, ETV2 (Homo sapiens, UniProt O00321 1-342); settings: protein: recombinant; tags: N-terminal GST; dsDNA, one strand shown
# T10 sequence: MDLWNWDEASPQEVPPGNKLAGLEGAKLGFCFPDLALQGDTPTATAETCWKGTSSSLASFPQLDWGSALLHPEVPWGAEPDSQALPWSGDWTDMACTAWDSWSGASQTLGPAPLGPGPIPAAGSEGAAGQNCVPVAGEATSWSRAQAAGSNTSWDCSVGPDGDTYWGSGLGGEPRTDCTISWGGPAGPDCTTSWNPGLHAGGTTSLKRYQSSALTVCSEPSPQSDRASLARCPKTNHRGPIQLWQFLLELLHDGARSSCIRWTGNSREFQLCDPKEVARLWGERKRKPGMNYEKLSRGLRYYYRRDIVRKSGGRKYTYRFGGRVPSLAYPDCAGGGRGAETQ
# In short: as §1
# ELF3 = biological target: T11, ELF3 (Homo sapiens, UniProt P78545 1-371); settings: protein: recombinant; tags: N-terminal GST; dsDNA, one strand shown
# T11 sequence: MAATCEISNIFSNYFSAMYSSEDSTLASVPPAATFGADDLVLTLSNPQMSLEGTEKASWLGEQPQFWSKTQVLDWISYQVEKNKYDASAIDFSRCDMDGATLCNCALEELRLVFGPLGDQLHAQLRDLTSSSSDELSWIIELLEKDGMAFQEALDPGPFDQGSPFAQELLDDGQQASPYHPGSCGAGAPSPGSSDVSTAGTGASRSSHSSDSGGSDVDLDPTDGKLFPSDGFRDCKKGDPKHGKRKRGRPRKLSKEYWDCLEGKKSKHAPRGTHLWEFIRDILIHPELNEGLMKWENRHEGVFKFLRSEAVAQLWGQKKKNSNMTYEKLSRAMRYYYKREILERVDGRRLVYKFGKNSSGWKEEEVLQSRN
# In short: as §1
# CRX = CRX (Homo sapiens, UniProt O43186 1-299); settings: protein: recombinant; tags: N-terminal GST; dsDNA, one strand shown
# Sequence of CRX (O43186 whole entry): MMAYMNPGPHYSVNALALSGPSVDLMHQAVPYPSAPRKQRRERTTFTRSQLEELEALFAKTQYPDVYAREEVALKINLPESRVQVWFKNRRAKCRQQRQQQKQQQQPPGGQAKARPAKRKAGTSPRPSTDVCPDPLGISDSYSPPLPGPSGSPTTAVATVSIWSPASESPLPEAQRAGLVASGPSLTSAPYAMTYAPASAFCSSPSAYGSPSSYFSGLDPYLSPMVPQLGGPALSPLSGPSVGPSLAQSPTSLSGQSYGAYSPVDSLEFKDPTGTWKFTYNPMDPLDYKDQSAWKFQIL
# In short: as §1
# ETV1 = ETV1 (Homo sapiens, UniProt P50549 1-477); settings: protein: recombinant; tags: N-terminal GST; dsDNA, one strand shown
# Sequence of ETV1 (P50549 whole entry): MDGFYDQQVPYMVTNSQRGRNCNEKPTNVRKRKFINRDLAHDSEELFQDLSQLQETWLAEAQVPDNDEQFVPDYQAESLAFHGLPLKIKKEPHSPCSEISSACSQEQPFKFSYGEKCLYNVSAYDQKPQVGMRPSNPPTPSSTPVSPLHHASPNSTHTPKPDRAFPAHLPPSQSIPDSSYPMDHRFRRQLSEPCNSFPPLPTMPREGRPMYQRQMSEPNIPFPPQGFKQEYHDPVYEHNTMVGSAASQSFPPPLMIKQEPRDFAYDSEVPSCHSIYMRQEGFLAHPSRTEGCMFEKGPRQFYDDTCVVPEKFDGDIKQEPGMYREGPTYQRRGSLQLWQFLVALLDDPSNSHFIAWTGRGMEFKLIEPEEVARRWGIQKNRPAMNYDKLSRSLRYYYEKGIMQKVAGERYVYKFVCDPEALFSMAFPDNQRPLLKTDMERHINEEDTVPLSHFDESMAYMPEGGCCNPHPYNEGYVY
# In short: as §1
sequence,measurement,setting,value
TACCTG,binding signal,FLI1,"1.13 fold enrichment (6-mer frequency, TF over GST control)"
same,binding signal,ELK1,"1.21 fold enrichment (6-mer frequency, TF over GST control)"
same,binding signal,GABPA,"1.12 fold enrichment (6-mer frequency, TF over GST control)"
same,binding signal,ERG,"1.17 fold enrichment (6-mer frequency, TF over GST control)"
same,binding signal,ELF1,"1.09 fold enrichment (6-mer frequency, TF over GST control)"
same,binding signal,EHF,"1.16 fold enrichment (6-mer frequency, TF over GST control)"
same,binding signal,SPIB,"1.25 fold enrichment (6-mer frequency, TF over GST control)"
same,binding signal,ELK3,"1.15 fold enrichment (6-mer frequency, TF over GST control)"
same,binding signal,FEV,"1.11 fold enrichment (6-mer frequency, TF over GST control)"
same,binding signal,ETV5,"1.19 fold enrichment (6-mer frequency, TF over GST control)"
same,binding signal,HSF1,"1.04 fold enrichment (6-mer frequency, TF over GST control)"
same,binding signal,SPIC,"1.04 fold enrichment (6-mer frequency, TF over GST control)"
same,binding signal,ELF4,"1.14 fold enrichment (6-mer frequency, TF over GST control)"
same,binding signal,ELK4,"1.07 fold enrichment (6-mer frequency, TF over GST control)"
same,binding signal,ETV2,"1.14 fold enrichment (6-mer frequency, TF over GST control)"
same,binding signal,ELF3,"1.15 fold enrichment (6-mer frequency, TF over GST control)"
same,binding signal,CRX,"1.11 fold enrichment (6-mer frequency, TF over GST control)"
same,binding signal,ETV1,"1.27 fold enrichment (6-mer frequency, TF over GST control)"

# Source: article PMC7862700, “An all-to-all approach to the identification of sequence-specific readers for epigenetic DNA modifications on cytosine”
